Laboratory results as given in PubChem BioAssay (NCI).
This is part of a sample that, as a whole, favours compounds with a hit. Of some 79,000 tested, about 15% had one in any assay. Values without a mark were called inactive. Activity calls are given as the source filed them. Rule as the data show it: active = growth inhibition above about 70%; inactive = the rest.

Tests used:
[1] = NCI Yeast Anticancer Drug Screen. Data for the rad50 strain (AID 155);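 also: 0% = growth of vehicle-only cultures of the same strain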; conditions: S. cerevisiae rad50 strain growth inhibition, active compounds read high
Method in brief: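 Yeast carrying a defined DNA repair defect were exposed to test compounds, and growth was compared with vehicle-treated controls to give percent inhibition.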

[2] = NCI Yeast Anticancer Drug Screen. Data for the mec2-1 strain (AID 157); conditions: S. cerevisiae mec2-1 strain, active compounds read high
Method in brief: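 Growth inhibition is read against vehicle-treated controls after compound exposure of the mec2-1 yeast strain, which is defective in DNA damage repair or cell cycle control.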

[3] = NCI Yeast Anticancer Drug Screen. Data for the sgs1 mgt1 strain (AID 161);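 also: 0% = growth of cultures given vehicle only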; conditions: S. cerevisiae sgs1 mgt1 strain, active compounds read high
Method in brief: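 Growth of a repair-deficient yeast mutant was monitored after compound treatment and expressed as inhibition relative to vehicle-treated cultures.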

[4] = NCI Yeast Anticancer Drug Screen. Data for the cln2 rad14 strain (AID 165);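 also: 0% = growth equal to vehicle treated cultures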; conditions: S. cerevisiae cln2 rad14 strain, active compounds read high
Method in brief: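 Growth inhibition, relative to vehicle-treated controls, is the read-out. The test organism is a yeast strain with defined genetic alterations, cln2 rad14.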

[5] = NCI Yeast Anticancer Drug Screen. Data for the bub3 strain (AID 167); conditions: S. cerevisiae bub3 mutant strain, active compounds read high
Method in brief: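 Compounds were applied to a genetically altered yeast strain carrying a cell-cycle control defect. Growth inhibition was scored against vehicle-treated controls.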

[6] = NCI Yeast Anticancer Drug Screen. Data for the mlh1 rad18 strain (AID 175); conditions: S. cerevisiae mlh1 rad18 strain growth inhibition, active compounds read high
Method in brief: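 Cells of a genetically altered yeast strain, deficient in DNA damage repair, were treated with compound. Their growth was then compared with that of vehicle-treated cultures to give inhibition.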

[7] = at 5.0 µM (retest, dose inferred, filed as 0.5)
[8] = at 50.0 µM (retest, dose inferred, filed as 5.0)

SMILES | growth inhibition [1, 7] | growth inhibition [1, 8] | growth inhibition ([1]; at 50.0 µM) | growth inhibition [2, 7] | growth inhibition [2, 8] | growth inhibition ([2]; at 50.0 µM) | growth inhibition [3, 7] | growth inhibition [3, 8] | growth inhibition ([3]; at 50.0 µM) | growth inhibition [4, 7] | growth inhibition [4, 8] | growth inhibition ([4]; at 50.0 µM) | growth inhibition [5, 7] | growth inhibition [5, 8] | growth inhibition ([5]; at 50.0 µM) | growth inhibition [6, 7] | growth inhibition [6, 8] | growth inhibition ([6]; at 50.0 µM)
CCCCCCCCCCCCCCCCNCCCN(C)CCCN | -1% | 98% (active) | 88.5% (active) | -19% | 98% (active) | 93.5% (active) | 2% | 97% (active) | 93.3% (active) | -26% | 97% (active) | 92% (active) | -26% | 97% (active) | 92.4% (active) | -68% | 97% (active) | 90.3% (active)
O=C1C(Cl)=C(N2C(=O)CCCC2=O)C(=O)c2ccccc21 | 100% (active) | 99% (active) | 89.2% (active) | 100% (active) | 99% (active) | 90.2% (active) | 100% (active) | 99% (active) | 91.5% (active) | 99% (active) | 99% (active) | 89.8% (active) | 100% (active) | 99% (active) | 89.1% (active) | 99% (active) | 99% (active) | 88.3% (active)
CCCCCCCCCCCCCCCC(=O)NCC[N+](CC)(CC)Cc1ccc(C[N+](CC)(CC)CCNC(=O)CCCCCCCCCCCCCCC)cc1 | 99% (active) | 99% (active) | 99.3% (active) | 99% (active) | 100% (active) | 99.6% (active) | 99% (active) | 100% (active) | 99.5% (active) | 99% (active) | 99% (active) | 99.3% (active) | 98% (active) | 99% (active) | 99.5% (active) | 97% (active) | 99% (active) | 99.3% (active)
Nc1ccc2c(c1)NCCN2 | 42% | 76% (active) | 84% (active) | 5% | 17% | 32.1% | 4% | 20% | 23.5% | 3% | 6% | 21.4% | 1% | 18% | 18.2% | 7% | 31% | 53.4%
CCc1ccc2ccc3ccc(CC)nc3c2n1 | 74% (active) | 96% (active) | 96.9% (active) | 85% (active) | 94% (active) | 97.7% (active) | 86% (active) | 96% (active) | 97.8% (active) | 72% (active) | 91% (active) | 82.7% (active) | 95% (active) | 97% (active) | 95.3% (active) | 85% (active) | 96% (active) | 97.7% (active)
CCCCCCCCC/C=C1\CCC(CN(C)C)C1=O (stereo not given) | -26% | 88% (active) | 89.4% (active) | -36% | 98% (active) | 93% (active) | -28% | 91% (active) | 90.8% (active) | -6% | 96% (active) | 89.6% (active) | -24% | 97% (active) | 89.5% (active) | -27% | 97% (active) | 88.8% (active)
CC(/C=C/c1cccs1)=N\NC(=S)NCC(C)C | -3% | 95% (active) | 95.6% (active) | 11% | 96% (active) | 96.2% (active) | 9% | -24% | 97% (active) | -2% | 96% (active) | 94% (active) | -1% | 95% (active) | 96.9% (active) | 3% | 96% (active) | 97% (active)
CN(C)C(C)(C)CCNc1c2ccccc2nc2cccc([N+](=O)[O-])c12 | 96% (active) | 97% (active) | 96% (active) | 98% (active) | 100% (active) | 94.6% (active) | 98% (active) | 99% (active) | 96.7% (active) | 98% (active) | 99% (active) | 94.5% (active) | 96% (active) | 99% (active) | 97.2% (active) | 98% (active) | 100% (active) | 98% (active)
CCN(CC)CCNc1ccc(C)c2sc3cccc(O)c3c(=O)c12 | 86% (active) | 99% (active) | 99.2% (active) | 3% | 72% (active) | 99.7% (active) | 15% | 96% (active) | 99.5% (active) | 2% | 85% (active) | 55.5% | 10% | 96% (active) | 99.5% (active) | 12% | 99% (active) | 99.3% (active)
COC(=O)/C=C(\C)Nc1ccc(Cc2ccc(Cl)cc2)cc1 | 7% | 98% (active) | 98.3% (active) | -3% | 99% (active) | 97.8% (active) | 7% | 99% (active) | 97.2% (active) | 1% | 99% (active) | 97.5% (active) | -3% | 98% (active) | 97.5% (active) | 9% | 99% (active) | 98.2% (active)
Cc1ccccc1N1C(=O)C(=O)c2cccc(C)c21 | 2% | 98% (active) | 99.2% (active) | 0% | 99% (active) | 99.5% (active) | 1% | 99% (active) | 99.7% (active) | 1% | 98% (active) | 97% (active) | 2% | 99% (active) | 99.8% (active) | 0% | 99% (active) | 83.1% (active)
COc1ccc(C(=O)C(C(c2ccccc2)N2CCc3ccccc3C2)N2CCc3ccccc3C2)cc1 (stereo not given) | 3% | 22% | 27.4% | -2% | 2% | 15.2% | 0% | -6% | 12.2% | 2% | -27% | 26.9% | -3% | 4% | 78.3% (active) | -1% | 6% | 27.6%
O=S(=O)(c1ccccc1)C1CN=NC1c1ccccc1 (stereo not given) | 4% | 79% (active) | 84.2% (active) | -16% | 97% (active) | 97.7% (active) | -7% | 98% (active) | 73.6% (active) | -2% | 69% | 93.5% (active) | 6% | 98% (active) | 87.8% (active) | 30% | 97% (active) | 97% (active)
O=[N+]([O-])C1C2C=CC(C2)[C@H]1c1ccc(Cl)cc1Cl (stereo not given in full) | 28% | 70% (active) | 89.5% (active) | 29% | 85% (active) | 93.2% (active) | 33% | 96% (active) | 92.2% (active) | 15% | 73% (active) | 89% (active) | 52% | 93% (active) | 91.6% (active) | 37% | 89% (active) | 89.2% (active)
O=C1CSC(Cc2nc3ccccc3[nH]2)=N1 | 30% | 79% (active) | 76.7% (active) | 26% | 79% (active) | 79.5% (active) | 44% | 87% (active) | 73% (active) | 36% | 55% | 69% | 22% | 71% (active) | 77.8% (active) | 48% | 90% (active) | 74.9% (active)
CC(C)OP(=O)(OC(C)C)/C(I)=N/Nc1ccc([N+](=O)[O-])cc1 | -7% | -1% | 68.7% | -6% | 8% | 13.9% | 6% | 37% | 38.4% | -14% | 14% | 13.1% | 1% | -1% | 61.7% | 9% | 4% | 70%
Cc1cc(N2C(=O)CSC2=S)c([N+](=O)[O-])cc1C | 23% | 99% (active) | 99.2% (active) | 17% | 100% (active) | 99.5% (active) | 64% | 99% (active) | 99.5% (active) | 7% | 97% (active) | 99.1% (active) | 42% | 99% (active) | 99.5% (active) | 84% (active) | 99% (active) | 99.3% (active)
O=C(O)c1ccccc1-c1ccccc1C(=O)Nc1ccc2c(c1)Cc1cc(F)ccc1-2 | 22% | 97% (active) | 94.1% (active) | -3% | 97% (active) | 97.5% (active) | -8% | 95% (active) | 97.9% (active) | -19% | 96% (active) | 96.8% (active) | -27% | 92% (active) | 97.8% (active) | -2% | 97% (active) | 97.2% (active)
O=C(CCl)Nc1cc(Cl)ccc1Cl | 2% | 23% | 37.5% | -20% | 26% | 30.8% | 6% | 30% | 43.4% | 5% | 20% | 18.1% | 10% | 83% (active) | 84.6% (active) | 2% | 18% | 4.8%
CCC(C(c1ccc(Cl)cc1)c1ccc(Cl)c(Cl)c1)[N+](=O)[O-] (stereo not given) | 4% | 12% | 8.3% | 0% | 17% | -4.05% | 4% | 12% | 14.1% | 4% | 30% | 34% | 19% | 38% | 47.5% | 1% | 32% | 5.3%
